Reference: PubChem BioAssay (NCATS)
Records with an inconclusive call do not appear. A structure can be active in one record and inactive in another. Calls of active or inactive are those of the source. Calls come from the whole dose curve; as a rule, active = well fitted curve in the direction sought with a large enough effect; inconclusive = small, poorly fitted or top-dose-only effect, or another doubt; inactive = no such curve, though single readings can be large; an effect the other way counts as inactive or inconclusive.

Target: Voltage-gated inwardly rectifying potassium channel KCNH2 (Homo sapiens) (UniProt Q12809)
Sequence (Q12809 whole entry, looked up): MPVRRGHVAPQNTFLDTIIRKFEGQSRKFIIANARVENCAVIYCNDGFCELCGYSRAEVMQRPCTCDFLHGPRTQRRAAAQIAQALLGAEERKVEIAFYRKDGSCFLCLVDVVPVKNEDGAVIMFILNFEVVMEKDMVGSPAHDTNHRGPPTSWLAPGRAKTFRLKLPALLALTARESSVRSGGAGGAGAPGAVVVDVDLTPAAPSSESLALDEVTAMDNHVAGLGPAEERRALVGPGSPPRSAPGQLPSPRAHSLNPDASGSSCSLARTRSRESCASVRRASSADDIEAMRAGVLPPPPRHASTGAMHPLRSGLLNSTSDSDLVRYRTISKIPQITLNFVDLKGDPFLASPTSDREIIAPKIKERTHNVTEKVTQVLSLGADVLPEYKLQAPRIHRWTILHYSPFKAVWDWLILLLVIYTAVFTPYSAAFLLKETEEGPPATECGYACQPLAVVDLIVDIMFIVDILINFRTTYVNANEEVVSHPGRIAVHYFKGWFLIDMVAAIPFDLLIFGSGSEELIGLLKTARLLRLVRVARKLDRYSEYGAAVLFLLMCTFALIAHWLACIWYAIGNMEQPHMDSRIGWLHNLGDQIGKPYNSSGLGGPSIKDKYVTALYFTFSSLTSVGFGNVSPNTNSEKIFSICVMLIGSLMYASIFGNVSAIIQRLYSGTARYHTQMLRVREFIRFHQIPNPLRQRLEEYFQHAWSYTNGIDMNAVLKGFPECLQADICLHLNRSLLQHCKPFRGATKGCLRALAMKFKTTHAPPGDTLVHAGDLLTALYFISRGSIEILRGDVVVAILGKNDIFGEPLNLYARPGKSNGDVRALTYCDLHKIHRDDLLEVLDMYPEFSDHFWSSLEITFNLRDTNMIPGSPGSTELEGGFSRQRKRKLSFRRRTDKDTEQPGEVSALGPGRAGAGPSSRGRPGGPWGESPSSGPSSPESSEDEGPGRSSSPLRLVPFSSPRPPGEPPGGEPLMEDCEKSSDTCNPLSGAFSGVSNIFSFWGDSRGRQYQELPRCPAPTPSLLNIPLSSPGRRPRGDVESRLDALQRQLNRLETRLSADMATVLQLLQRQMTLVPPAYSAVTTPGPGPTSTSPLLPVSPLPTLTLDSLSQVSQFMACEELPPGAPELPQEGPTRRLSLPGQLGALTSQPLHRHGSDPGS
Experiment: qHTS Assay for Small Molecule Inhibitors of the Human hERG Channel Activity (AID 588834);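 note: lower thallium flux fluorescence means stronger hERG block; nearly all actives have a fitted effect of over 50% in size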; note: potency is the fitted concentration of half-maximal effect; for activity change, negative = inhibition: top concentration of the series differs between compounds; % is set by controls: 0 for no effect and ±100 for the full control effect
Settings: U2OS BacMam hERG, FluxOR thallium flux fluorescence; series mostly up to 46.1 µM; activity change, negative = inhibition: at the top concentration
Outline: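 hERG-BacMam U2OS, 2000 cells/well; 0.7X FluxOR loading 1 hr RT dark; cpd ~10 min 37 °C; stim buffer; FDSS fluorescence 2 min @ 1 s; AC50 Hill fit.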

SMILES	activity change, negative = inhibition	Potency
CCN(CC)c1ncnc2c1ncn2[C@@H]1O[C@H](COP(=O)(O)OP(=O)(O)C(Br)(Br)P(=O)(O)O)[C@@H](O)[C@H]1O	4.99% (inactive)	
CO[C@H]1[C@@H](O)C[C@H](O[C@H]2[C@@H](O)C[C@H](O[C@H]3[C@@H](O)C[C@H](O[C@H]4CC[C@@]5(C)[C@H](CC[C@@H]6[C@@H]5C[C@@H](O)[C@]5(C)[C@@H](C7=CC(=O)OC7)CC[C@]65O)C4)O[C@@H]3C)O[C@@H]2C)O[C@@H]1C	1.63% (inactive)	
O=C(CS(=O)C(c1ccccc1)c1ccccc1)NO (configuration not stated)	14.2% (inactive)	
NCC(O)c1cccc(O)c1 (configuration not stated)	2.84% (inactive)	
NC(=O)COc1c(F)cc(SCCNS(=O)(=O)c2ccccc2)cc1F	1.5% (inactive)	
CCN(CC)C(=O)/C(Cl)=C(\C)OP(=O)(OC)OC	5.53% (inactive)	
C[N+](C)(C)CCOC(=O)CBr	-0.167% (inactive)	
COc1ccc(OC)c([C@@H](O)[C@H](C)N)c1	5.04% (inactive)	
CN[C@H]1C[C@@H](N)[C@H](O)[C@@H](O[C@@H]2O[C@H](CO)[C@H](O)[C@@H]3OC4(O[C@H]23)O[C@H](C(N)CO)[C@H](O)[C@H](O)[C@H]4O)[C@@H]1O (some centres not stated)	1.51% (inactive)	
Cc1ccccc1-n1c(C)nc2ccccc2c1=O	5.91% (inactive)	
CCCCCCC(C)(C)c1ccc([C@@H]2C[C@H](O)CC[C@H]2CCCO)c(O)c1		8.91 µM (active)
CCN(CC)CCO[C@H]1CC[C@@]2(C)C(=CC[C@@H]3[C@@H]2CC[C@]2(C)C(=O)CC[C@@H]32)C1	-6.96% (inactive)	
CC1OC1P(=O)(O)O (configuration not stated)	13.5% (inactive)	
N[C@@H](Cn1oc(=O)[nH]c1=O)C(=O)O	-4.31% (inactive)	
C[C@@H](Cc1ccccc1)NCCC(c1ccccc1)c1ccccc1		0.631 µM (active)
CCC(C)(S(=O)(=O)CC)S(=O)(=O)CC	12.9% (inactive)	
C[C@]12CC[C@H]3[C@@H](CCC4=C(O)C(=O)CC[C@@H]43)[C@@H]1CC[C@@H]2OC(=O)CCC1CCCC1	-12.4% (inactive)	
CNc1ccc2oc(C[C@H]3O[C@@]4(CC[C@H]3C)O[C@H]([C@H](C)C(=O)c3ccc[nH]3)[C@H](C)C[C@H]4C)nc2c1C(=O)O		3.16 µM (active)
CN1CCC(c2c[nH]c3ccc(O)cc23)CC1		2 µM (active)
COC(COC(N)=O)C1=C(N2CC2)C(=O)C(C)=C(N2CC2)C1=O (configuration not stated)	-13.6% (inactive)	
COc1cc2c(cc1OC)[C@@]13CCN4CC5=CCO[C@H]6CC(=O)N2[C@H]1[C@H]6[C@H]5C[C@H]43	-12.5% (inactive)	
CC(C)CCC(=O)O[C@H]1CC[C@H]2[C@@H]3CCC4=CC(=O)CC[C@]4(C)[C@H]3CC[C@]12C		25.1 µM (active)
Cc1cc(C)cc(C(=O)OC2C[C@H]3CC[C@@H](C2)N3C)c1 (some centres not stated)		3.98 µM (active)
O=C1C[C@@H]2OCC=C3CN4CC[C@]56c7ccccc7N1[C@H]5[C@H]2[C@H]3C[C@H]46 (tested in a mixture with another compound)		25.1 µM (active) and inactive
Clc1ccc(C(Cn2ccnc2)OCc2csc3c(Cl)cccc23)c(Cl)c1 (configuration not stated)		3.98 µM (active)

Target: Luciferin 4-monooxygenase (Photinus pyralis) (UniProt P08659)
Sequence (P08659 whole entry, looked up): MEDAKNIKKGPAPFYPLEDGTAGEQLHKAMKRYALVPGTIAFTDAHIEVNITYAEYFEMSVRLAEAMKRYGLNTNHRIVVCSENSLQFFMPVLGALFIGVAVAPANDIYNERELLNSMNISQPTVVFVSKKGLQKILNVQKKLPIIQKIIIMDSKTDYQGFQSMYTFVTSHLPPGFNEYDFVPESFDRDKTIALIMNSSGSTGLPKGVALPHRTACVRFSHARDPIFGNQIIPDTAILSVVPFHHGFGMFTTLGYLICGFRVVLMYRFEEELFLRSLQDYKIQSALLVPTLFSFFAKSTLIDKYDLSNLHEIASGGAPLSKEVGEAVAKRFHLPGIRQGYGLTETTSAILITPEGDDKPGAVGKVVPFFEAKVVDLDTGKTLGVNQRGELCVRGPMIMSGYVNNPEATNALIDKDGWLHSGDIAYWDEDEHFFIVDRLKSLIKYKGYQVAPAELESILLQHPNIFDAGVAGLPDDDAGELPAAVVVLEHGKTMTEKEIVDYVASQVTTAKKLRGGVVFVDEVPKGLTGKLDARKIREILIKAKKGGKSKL
Experiment: Biochemical firefly luciferase enzyme assay for NPC (AID 624030);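 note: purified P. pyralis luciferase at 10 nM with luciferin and ATP substrate; 0% = DMSO and -100% = full luciferase inhibition by PTC124 control; nearly all actives have a fitted effect of over 70% in size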
Settings: purified P. pyralis luciferase, luminescence, 5 min; series mostly up to 58.6 µM; activity change, negative = inhibition: at the top concentration
Outline: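 Counter-screen for direct inhibition of the luciferase enzyme by approved-drug library compounds, run at 10 nM enzyme in 50 mM Tris acetate (final). Luminescence was read within 5 min of enzyme-buffer addition and normalized to PTC124 versus DMSO (0%).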

SMILES	activity change, negative = inhibition
O=C(OCCN1CCCCC1)C(O)(c1ccccc1)c1ccccc1	0.818% (inactive)
Clc1ccc(C2(Cn3cncn3)OCCO2)c(Cl)c1	-3.84% (inactive)
O=C(CS(=O)C(c1ccccc1)c1ccccc1)NO (configuration not stated)	1.19% (inactive)
NCC(O)c1cccc(O)c1 (configuration not stated)	0.488% (inactive)
CCN(CC)C(=O)/C(Cl)=C(\C)OP(=O)(OC)OC	1.1% (inactive)
Cc1ccccc1-n1c(C)nc2ccccc2c1=O	-5.12% [at 123 µM] (inactive)
C[C@@H](Cc1ccccc1)NCCC(c1ccccc1)c1ccccc1	8.66% [at 24.9 µM] (inactive)
CCC(C)(S(=O)(=O)CC)S(=O)(=O)CC	-3.13% (inactive)

Test system: not listed separately
Experiment: S16 Schwann cell viability assay (CellTiter-Glo assay) (AID 624031);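 note: cellular ATP luminescence as a viability measure; plate controls were DMSO-treated cells for no effect and cell-free wells for full effect; nearly all actives have a fitted effect of over 70% in size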
Settings: S16 rat Schwann cells viability, 24 h; series mostly up to 57.5 µM; activity change, negative = cytotoxicity: at the top concentration
Outline: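 Untransfected S16 rat Schwann cells; compound 24 h, 37 °C/5% CO2; CellTiter-Glo ATP luminescence. % activity vs no-cell wells and DMSO controls (0%); concentration-effect curves classed by r2, response magnitude, activity.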

SMILES	activity change, negative = cytotoxicity
O=C(OCCN1CCCCC1)C(O)(c1ccccc1)c1ccccc1	-18.8% (inactive)
Clc1ccc(C2(Cn3cncn3)OCCO2)c(Cl)c1	-2.49% (inactive)
NCC(O)c1cccc(O)c1 (configuration not stated)	7.98% (inactive)
CCN(CC)C(=O)/C(Cl)=C(\C)OP(=O)(OC)OC	14.6% (inactive)
